Only some compounds are listed: those with a hit (about 20% of all), similar ones and a draw of the others.
Pf growth 96h: P. falciparum growth inhibition at 96 hours; P. falciparum luciferase reporter growth, 96 h; hit rate 6.9% among 320,000; AID 504834; Potency, µM (top dose mostly 28.7 µM), inactives show top-dose activity change, negative = inhibition, usual class: inhibitors; also: potency is read from the fitted curve at half-maximal effect; % is scaled to controls: 0 for no effect and ±100 for the full control effect
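Erythrocytes infected with luciferase-expressing P. falciparum were dispensed at 2% hematocrit and 0.05% parasitemia (final), then incubated with compounds 96 hours at 37 C in 5% CO2. Luminescence after detection reagent addition reported growth.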
Cycloheximide cs: counter-screen hit for Shiga toxin inhibitors, cycloheximide; cell reporter, cycloheximide protein synthesis inhibition counterscreen; max response, %; hit rate 12% among 300,000; AID 2314; in the data active = max response mostly above about 13%, no sharp cut-off; inactive = mostly below about 14%; also: read at 38.3 µM for the half of the compounds with a filed dose; 0% is about no effect
Shiga toxin inh: Shiga toxin inhibition | hit rate 9.2% among 290,000 | Vero cells, Shiga toxin protein synthesis inhibition reporter | inhibition, % at 38.7 µM; in the data active = inhibition mostly above about 28%, no sharp cut-off; inactive = mostly below about 43%; also: 0% is about no effect
HCMV antiviral: blocks human cytomegalovirus replication | HFF cells, HCMV-luciferase reporter, 72 h; active compounds read low | activity change, negative = inhibition, % at 57.5 µM | hit rate 4.5% among 410,000; in the data active = activity change below about -60%; inconclusive = no clear call, values can overlap the other calls; inactive = above about -39%; also: % is scaled to controls: 0 for no effect and ±100 for the full control effect
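Two compound doses tested in HFFs infected with HCMV-luciferase, MOI 1 PFU/cell, 72 h at 37C. Lysate luminescence read with OneGlo; data normalized against buffer-only and 10uM Salinomycin inhibitor controls.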
Pf growth 48h: inhibits P. falciparum growth in the first generation, 48 h | P. falciparum luciferase growth in erythrocytes, 48 h | Potency, µM (series often up to 28.7 µM), without a hit: top-dose activity change, negative = inhibition, hits mostly inhibitors | hit rate 5.9% among 310,000 | AID 504832; also: potency is read from the fitted curve at half-maximal effect; % is scaled to controls: 0 for no effect and ±100 for the full control effect
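First compound was added to culture medium, then infected red cells at 0.1% parasitemia and 2% hematocrit (final). After incubation at 37 C under 5% CO2, luciferase detection reagent was dispensed and light output recorded.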
An asterisk follows results filed as active; i = inactive; u = inconclusive; x = no result given; [ ] = dose if it differs, or a comment. Unless noted, calls follow the shape of the dose curve; as a rule, active = well fitted inhibition curve with a large enough effect; inconclusive = small, poorly fitted or top-dose-only effect, or another doubt; inactive = no such curve, though single readings can be large or run the other way.

SMILES | Pf growth 96h | Cycloheximide cs | Shiga toxin inh | HCMV antiviral | Pf growth 48h
O=C(NC(=S)NNC(=O)c1cnccn1)c1ccc(F)cc1 | 21% | 11 | 13 | -25 | 15µM*
O=C(c1ccco1)N1CCN(Cc2ccc(Cl)cc2)CC1 | 223% | -2 | -2 | -1 | u
Cc1nc(NC2=NCN(C3CCCCC3C)CN2)nc2ccccc12 (configuration not stated) | u | 9 | -3 | x | 13µM*
CN(C)S(=O)(=O)c1cccc(NC(=O)c2ccc(N3CCOCC3)c([N+](=O)[O-])c2)c1 | u | 4 | 18 | -71* | -8%
CCN1C(=NCc2ccc(OC)cc2)N[C@@H](c2ccccc2)C(C(=O)OC)=C1C | u | -4 | -5 | -37 | -28%
C/C(CC(=O)Nc1ccc(Cl)c(C(F)(F)F)c1)=N\NC(=O)c1ccccc1O | u | 22* | 41 | -80* | u
CCN(CC)S(=O)(=O)c1cccc(-c2nc3n(n2)Cc2ccccc2-3)c1 | 11% | 15 | 26 | 3 | 25%
CCSc1ccc(-c2ccc(C)cc2)nn1 | 446% | 28* | 65* | 155 | i
Cc1c(C(=O)Nc2ccncc2)sc2nc(-c3ccccc3)cn12 | u | 18* | 22 | -36 | 4.1µM*
O=C(Cc1cccc(Cl)c1)Nc1ccc(Br)cc1 | 19% | 17* | 26 | u | 8%
CCOC(=O)C1=C(C)NC(=S)NC1c1cccc(O)c1 (configuration not stated) | x | -9 | 25 | x | x
COc1cccc(OCc2nnc(SCC(=O)NNC(=O)C3CCCCC3)n2C)c1 | 13µM* | -5 | 11 | -13 | -8%
Cc1csc2c(=O)sc(NC(=O)c3ccc(F)cc3)nc12 | 26% | -3 | 14 | u | 22%
CCOC(=O)c1cnc2c(c(C)nn2C)c1Oc1ccc(Cl)cc1 | 1.5µM* | 2 | -10 | -11 | u
O=C(NCc1cccs1)C1CCCN(c2nc3ccccc3o2)C1 (configuration not stated) | 5.2µM* | -2 | 3 | 15 | u
O=Cc1c(N2CCSCC2)nc2ccccn2c1=O | 12% | 1 | 1 | 13 | 6%
COCCn1c(=NC(=O)/C=C/c2ccccc2)sc2cc(NC(C)=O)ccc21 | 2.6µM* | -2 | -8 | -4 | u
C=CCn1c(=O)n(C2OC(CO)C(O)C2O)c2nc(N)[nH]c(=O)c21 (configuration not stated) | -8% | -4 | 16 | x | 6%
COc1nc(Nc2ccc3c(c2)OCO3)nc(OC)n1 | -12% | 17 | 51* | 44 | x
Cc1nc(N2CCN(Cc3ccccc3)CC2)[nH]c(=O)c1C | 2.6µM* | -3 | -2 | 96 | 19%
COc1cccc(C(=O)NCC(c2ccc3c(c2)OCO3)N2CCN(C)CC2)c1 (configuration not stated) | x | x | x | 20 | x
COc1ccc(CNC(=O)CN(C(=O)CCC(=O)Nc2nccs2)c2ccc(C)cc2)cc1 | 7.4µM* | -1 | 24 | -6 | u
CCCc1nnc(NC(=O)c2cc(=O)c3ccccc3o2)s1 | x | x | x | 41 | x
COc1ccc(NC(=O)C/C(C)=N/NC(=O)c2ccco2)c([N+](=O)[O-])c1 | u | 19* | 93* | u | 5%
COc1cc(/C=N/NC(=O)C[n+]2ccccc2)cc(OC)c1OC | u | -7 | -5 | -14 | -8%
SMILES | Pf growth 96h | Cycloheximide cs | Shiga toxin inh | HCMV antiviral | Pf growth 48h
Cc1cc(C)c2c(N)c(-c3nnc(SCc4ccc(Cl)cc4)n3C)sc2n1 | 21% | -2 | 0 | u | -4%
CCC(C)[C@H](NC(=O)N1CC(=O)Nc2ccccc21)C(=O)N[C@H](C(=O)O)c1ccccc1 (some centres not stated) | 6% | 13 | -1 | -20 | 0%
CCOC(=O)c1sc(NN=C(C(=O)OC)C(=O)OC)c(C(=O)OCC)c1C | u | 7 | 32* | 28 | u
Cc1cccc(NC(=S)NC2CCCCC2)n1 | -17% | -1 | 5 | u | 5.2µM*
Cc1cc(SCC#N)n2nc(C)c(-c3ccccc3)c2n1 | 193% | 23 | 4 | -73* | -10%
COc1ccc(-n2nc([N+](=O)[O-])c(=NCCC3=CCCCC3)n2O)cc1 | u | 32* | 46 | u | -13%
O=C1C=C(Nc2ccccc2)CC(c2ccccc2)C1 (configuration not stated) | 1.9µM* | 3 | 22 | 3 | -14%
O=C1CCN(CCc2ccccc2)CCN1[C@H](CSc1ccc(Br)cc1)c1ccccc1 | -2% | -2 | -3 | 54 | -1%
O=C(Nc1cccc(C(F)(F)F)c1)C1Cc2c(-c3ccccc3)ccnc2O1 (configuration not stated) | x | x | x | 4 | x
CCC(=O)NCCCC[C@H](NC(=O)OCc1ccccc1)C(=O)Nc1ccc2c(C)cc(=O)oc2c1 | x | -3 | -5 | x | x
COc1ccc(-c2cn3cccnc3n2)cc1NC(=O)c1cc(OC)c(OC)c(OC)c1 | u | 17 | 20 | 202 | 0%
CC(Cc1cccs1)NC(=O)Nc1cccc(Cl)c1 (configuration not stated) | u | 59* | 69* | 12 | x
Cc1ccc(NC(=O)CN(C)C(=O)Cc2c(Cl)cccc2Cl)cc1 | u | -3 | -2 | 47 | u
CCC(=O)Nc1ccc(NC(=O)CSc2nnnn2-c2ccc(OC)cc2)cc1 | 87% | -2 | 20 | -27 | u
CCOc1ccc(NC(=O)c2c3c(nc4ccccc24)CCC3)cc1 | 3.7µM* | -2 | 7 | -17 | 4.1µM*
COC(=O)Cc1csc(Nc2ccccc2)n1 | u | 31* | 97* | -35 | 8%
COc1ccc(-c2cc3c(c4c2ccn4C)C2CCC3C2)cc1OC (configuration not stated) | x | x | x | -60* | x
COCCNC(=O)C(c1ccc(C)o1)N(C(=O)c1snc(C(N)=O)c1N)c1ccc(C)c(C)c1 (configuration not stated) | 3% | -3 | -18 | -65* | u
CCCCN1C(=O)C(CC(=O)NCCN2CCOCC2)CC(C(=O)N2CCOCC2)=C1C (configuration not stated) | x | x | x | -10 | x
C=CCNC(=O)[C@@]1(Sc2ccc(OC)cc2)CC(=O)N[C@@H]1c1ccc(OC)cc1 | x | x | x | -24 | x
CCOc1nc(NC(=O)NS(=O)(=O)c2ccccc2F)nc(-c2ccccc2)n1 | u | 21 | 53* | -17 | 63%
CC(C)[C@H](NC(=O)[C@@H]1Cc2c([nH]c3ccccc23)C2c3ccccc3C(=O)N21)C(=O)NCC1CCCO1 (some centres not stated) | u | -3 | -3 | -8 | u
Cc1ccccc1C(=O)N1CCC(C(=O)Nc2cccc(S(=O)(=O)N3CCCCC3)c2)CC1 | u | x | x | u | 15µM*
O=C(NCN1CCOCC1)c1cnccn1 | 37% | -3 | 8 | -13 | -16%
COc1ccc(N2CC(C(=O)NCCc3ccc(Cl)cc3)CC2=O)cc1 (configuration not stated) | -17% | -10 | -14 | u | 3%
CC1(C)CC(NC(=O)C2CCC(=O)N(Cc3ccccc3F)C2)CC(C)(C)C1 (configuration not stated) | -22% | 26* | 58* | 5 | u
CCCc1nnc(NC(=O)CCC(=O)Nc2ccc(Br)cc2)s1 | 1% | 1 | -3 | -35 | 3%
CC(=O)c1ccc(-c2ccc(C(=O)NCC(c3ccco3)N(C)C)o2)cc1 (configuration not stated) | x | x | x | 22 | x
C#CCOCCOCCOCCNc1nc(N2CCOCC2)nc(N2CCN(C(=O)[C@H](Cc3cc4ccccc4[nH]3)n3cc([C@@H](N)Cc4ccc(O)cc4)nn3)CC2)n1 | 1.9µM* | 5 | -14 | 18 | u
COC(=O)c1c[nH]n2c(=O)c(Cc3ccc(F)cc3Cl)c(C)nc12 | 1.5µM* | -1 | -17 | 41 | -5%
